Test results as given in PubChem BioAssay (Tox21).
“And” between values parts separate entries of the source, which are not always exact repeats. Equal entries are not always repeated. Records with an inconclusive call do not appear. Where a call stands in place of a potency, no number is given. Unmarked numbers belong to inactive results. The source made the active and inactive calls. Calls come from the whole dose curve; as a rule, active = well fitted cell-killing curve with a large enough effect in the repeat runs; inconclusive = weak or mixed curves, or effect the other way; inactive = flat fitted curve, though single readings scatter.
Potency is the fitted concentration of half-maximal effect.

Test: cAMP Responsive Elements (CRE) small molecule agonists, cell-based qHTS assay: qHTS cell viability counter screen (AID 2060914);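 note: viability read after 3 h of compound exposure; nearly all actives have a fitted effect of over 50% in size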
Conditions: CRE-bla HEK293T viability, CellTiter-Glo luminescence, 5 h; series mostly up to 92.4 µM
Text: National Center for Advancing Translational Sciences [NCATS]
Division of Preclinical Innovation [DPI]
U.S. Environmental Protection Agency [EPA]
National Institutes of Environmental Health Sciences [NIEHS]
National Toxicology Program [NTP]
U.S. Food and Drug Administration [FDA]
CREB (cyclic-AMP Responsive Element Binding Protein) is a cellular transcription factor. It binds to certain DNA sequences called cAMP Responsive Elements (CRE) and regulates the transcription of the genes. […] This cell line can be used to find agonists/antagonists of the cyclic AMP signaling pathway. The activation of the report gene under culture conditions can be detected by fluorescence intensity. This cell line has been used to screen the Tox21 10K compound library to identify agonists that induce oxidative stress. The cytotoxicity of the Tox21 compound library against the CRE-bla cell line was tested in parallel by measuring the cell viability using CellTiter-Glo assay (Promega, Madison, WI) in the same wells.
Tox21 Assay Protocol Summary:
CRE-bla Hek 293T cells were suspended in assay medium (DMEM containing 10% dialyzed FBS, 0.1 mM NEAA, 1 mM sodium pyruvate and 25 mM HEPES) and dispensed at 2,000 cells/5 uL /well into 1536-well black wall/clear bottom plates using a Multidrop Combi (ThermoFisher Scientific, Waltham, MA) dispenser. After the assay plates were incubated at 37 C/5% CO2 for 18 hrs, 23 nL of compounds dissolved in DMSO, positive controls or DMSO only was transferred to the assay plate by a pintool workstation (Kalypsys, San Diego, CA). After the plates were incubated at 37 C/5% CO2 for 3 hrs, 1 uL of LiveBLAzer B/G FRET substrate (Invitrogen, Carlsbad, CA) was added to each well using Bioraptr Flying Reagent Dispenser (FRD, Aurora Discovery, San Diego, CA). The plates were incubated at room temperature for 2 h, then fluorescence intensities were measured using an Envision plate reader (PerkinElmer, Shelton, CT) at Excitation 405nm, Emission 460nm and 530nm. The % activity was determined from the ratio of 460nm/530nm. For cell viability readout that measures cytotoxicity, 4 uL /well of CellTiter-Glo reagent was added into the assay plates using Bioraptr FRD. After 30 min incubation at room temperature, the luminescence intensity in the assay plates was measured using a ViewLux (PerkinElmer, Shelton, CT) plate reader.
In the case of `c1cc(-c2ccncc2)ccn1`, the Potency is reported as “inactive”. In the case of `CCN=c1cc2oc3cc(NCC)c(C)cc3c(-c3ccccc3C(=O)OCC)c-2cc1C`, the Potency is reported as 68.3 µM (active) and 61.1 µM (active). For `Nc1nc(=O)n([C@@H]2O[C@H](CO)[C@@H](O)[C@@H]2F)cc1I`, the Potency was “inactive”. With `O=C1NC(c2ccccc2)(c2ccccc2)C(=O)N1COP(=O)(O)O` the Potency was “inactive”. In the case of `CCCCCOC(C)=O`, the Potency is reported as “inactive”. For `O=C(/C=C/c1ccccc1)OCc1ccccc1`, the Potency was “inactive”. For `CC(O)CN` (stereo not given), the Potency was “inactive”. For `O=C(CCCN1CC=C(n2c(=O)[nH]c3ccccc32)CC1)c1ccc(F)cc1`, the Potency was “inactive”. With `CCc1nn(C2CCCCC2)c2cc(C3(C#N)CCC(C(=O)O)CC3)ccc12` (stereo not given) the Potency was “inactive”. For `Cc1coc2ccccc2c1=O`, the Potency was “inactive”. With `Cn1c([N+](=O)[O-])cnc1COC(N)=O` the Potency was “inactive”. For `COc1cccc(O)c1`, the Potency was “inactive”. In the case of `CCn1c2ccccc2c2ccccc21`, the Potency is reported as “inactive”. With `C=CC(=O)OCCC#N` the Potency was “inactive”. In the case of `CC(CN(CCN(CC(C)OCCO)CC(C)OCCO)CC(C)OCCO)OCCO` (stereo not given), the Potency is reported as “inactive”. With `CCC(C)(CCC(C)C)C(=O)[O][Sn]([CH3])([CH3])[O]C(=O)C(C)(CC)CCC(C)C` (stereo not given) the Potency was “inactive”. For `Cc1ccc(N=Nc2c(O)c(C(=O)O)cc3ccccc23)c(S(=O)(=O)O)c1`, the Potency was “inactive”. For `O=CCCc1ccccc1`, the Potency was “inactive”. In the case of `CCCN(CCC)C(=O)C(CCC(=O)O)NC(=O)c1ccccc1` (stereo not given), the Potency is reported as “inactive”. With `CCN(CC)CCN` the Potency was “inactive”. With `CC1=NN(c2cc(S(=O)(=O)O)ccc2Cl)C(=O)C1N=Nc1ccccc1` (stereo not given) the Potency was “inactive”. In the case of `C/C(=N\[Si](C)(C)C)O[Si](C)(C)C`, the Potency is reported as “inactive”. With `O=C(CCOCCOCCOCCOCCC(=O)Nc1c(I)cc(I)c(C(=O)O)c1I)Nc1c(I)cc(I)c(C(=O)O)c1I` the Potency was “inactive”. For `COc1cc(NS(=O)(=O)c2ccc(N)cc2)ncn1`, the Potency was “inactive”. For `CCC/C=C/CO`, the Potency was “inactive”. For `c1ccc(-c2nc[nH]c2-c2ccccc2)cc1`, the Potency was “inactive”. With `O=C1OC2(c3ccc(O)cc3Oc3cc(O)ccc32)c2ccccc21` the Potency was “inactive”. With `Nc1nc2ccc([N+](=O)[O-])cc2s1` the Potency was “inactive”. In the case of `CCCCC(=O)O`, the Potency is reported as “inactive”. With `CCCC(C)C(=O)OCC` (stereo not given) the Potency was “inactive”. For `c1ccc2[nH]cnc2c1`, the Potency was “inactive”. In the case of `Cc1oc(-c2ccccc2)nc1CCC(=O)c1ccc(CC2SC(=O)NC2=O)cc1` (stereo not given), the Potency is reported as “inactive”. In the case of `CSCC[C@H](NC(=O)[C@H](Cc1c[nH]c2ccccc12)NC(=O)CCNC(=O)OC(C)(C)C)C(=O)N[C@@H](CC(=O)O)C(=O)N[C@@H](Cc1ccccc1)C(N)=O`, the Potency is reported as “inactive”. For `Nc1cc(Cl)c([N+](=O)[O-])cc1O`, the Potency was “inactive”. With `[Cl][Pt-2]([Cl])([Cl])[Cl]` the Potency was “inactive”. Compound `O=c1oc2c(O)c(O)cc3c(=O)oc4c(O)c(O)cc1c4c23` has an activity change, negative = cytotoxicity of -1.77% [at 18.9 µM]. In the case of `Cc1nc2sccn2c(=O)c1CCN1CCC(=C(c2ccc(F)cc2)c2ccc(F)cc2)CC1`, the Potency is reported as “inactive”. With `C=CCOCC(O)CO` (stereo not given) the Potency was “inactive”. For `CN1C(C(=O)Nc2ccccn2)=C(O)c2ccccc2S1(=O)=O`, the Potency was “inactive”. With `CCOC(=O)c1cccc(N)c1` the Potency was “inactive”.
